This note sets out measurements from article PMC7862700, “An all-to-all approach to the identification of sequence-specific readers for epigenetic DNA modifications on cytosine”.

Test in all cases: DAPPL (digital affinity profiling via proximity ligation, sequencing); 10 mM Tris-HCl pH 7.5, 50 mM NaCl, 1 mM DTT, 4% glycerol, room temperature, 30 min; GST-TFs on glutathione beads, 16-mer random dsDNA library, 0.1% formaldehyde crosslink after washing; high values mean tight binding
What all share (conditions): protein: recombinant; tags: N-terminal GST; dsDNA, one strand shown

The target of one experiment is T1, FLI1 (Homo sapiens, UniProt Q01543 1-452).
T1 sequence: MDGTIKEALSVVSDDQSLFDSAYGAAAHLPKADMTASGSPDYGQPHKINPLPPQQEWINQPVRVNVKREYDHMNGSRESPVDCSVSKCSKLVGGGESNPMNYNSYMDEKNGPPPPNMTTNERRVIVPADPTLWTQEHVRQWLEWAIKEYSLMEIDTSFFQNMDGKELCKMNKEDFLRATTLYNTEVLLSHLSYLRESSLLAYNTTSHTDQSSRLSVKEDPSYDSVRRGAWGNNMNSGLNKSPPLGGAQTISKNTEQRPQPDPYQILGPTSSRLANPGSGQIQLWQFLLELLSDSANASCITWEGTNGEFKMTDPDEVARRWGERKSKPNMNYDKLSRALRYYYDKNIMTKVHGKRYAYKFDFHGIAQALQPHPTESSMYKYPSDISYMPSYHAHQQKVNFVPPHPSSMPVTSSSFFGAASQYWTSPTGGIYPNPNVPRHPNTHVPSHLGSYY
The essentials:
(§1)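 Each value of binding signal is a hexamer's read frequency for a factor divided by the same hexamer's frequency in the tag-only sample. Barcoded, bead-captured GST fusions of human transcription factors made in yeast were pooled with that sample and incubated with 200 nmole of a random double-stranded 16-mer DNA library in Tris/NaCl/DTT/glycerol buffer at room temperature for 30 min. Washing, 0.1% formaldehyde crosslinking, proximity ligation, PCR and Illumina NextSeq500 sequencing followed.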

In a further experiment the target is T2, ERG (Homo sapiens, UniProt P11308 1-479).
T2 sequence: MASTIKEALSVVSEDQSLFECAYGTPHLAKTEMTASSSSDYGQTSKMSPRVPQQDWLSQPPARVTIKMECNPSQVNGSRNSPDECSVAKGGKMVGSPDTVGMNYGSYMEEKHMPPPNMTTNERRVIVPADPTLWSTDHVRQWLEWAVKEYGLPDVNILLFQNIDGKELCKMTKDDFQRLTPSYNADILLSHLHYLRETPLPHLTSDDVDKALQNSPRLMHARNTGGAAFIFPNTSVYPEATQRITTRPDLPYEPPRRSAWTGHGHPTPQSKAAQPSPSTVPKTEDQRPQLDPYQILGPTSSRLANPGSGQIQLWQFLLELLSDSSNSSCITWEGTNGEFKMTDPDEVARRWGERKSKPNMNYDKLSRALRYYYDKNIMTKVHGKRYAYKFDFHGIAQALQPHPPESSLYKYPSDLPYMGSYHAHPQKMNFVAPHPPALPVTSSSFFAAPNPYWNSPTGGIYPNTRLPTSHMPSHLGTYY
The method in brief: as §1

The target in another experiment is T3, EHF (Homo sapiens, UniProt Q9NZC4 1-300).
T3 sequence: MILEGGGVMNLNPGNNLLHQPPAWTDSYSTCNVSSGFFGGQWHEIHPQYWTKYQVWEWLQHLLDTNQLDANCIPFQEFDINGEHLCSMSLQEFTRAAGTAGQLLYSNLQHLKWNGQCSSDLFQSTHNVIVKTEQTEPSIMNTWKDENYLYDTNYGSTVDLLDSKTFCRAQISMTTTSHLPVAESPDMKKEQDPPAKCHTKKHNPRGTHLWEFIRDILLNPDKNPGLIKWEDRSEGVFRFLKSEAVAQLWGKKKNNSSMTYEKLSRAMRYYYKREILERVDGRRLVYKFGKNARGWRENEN
The method in brief: as §1

In a further experiment the target is SPIB (Homo sapiens, UniProt Q01892 1-262). The essentials:
as §1

Another experiment addresses T4, ELF3 (Homo sapiens, UniProt P78545 1-371).
T4 sequence: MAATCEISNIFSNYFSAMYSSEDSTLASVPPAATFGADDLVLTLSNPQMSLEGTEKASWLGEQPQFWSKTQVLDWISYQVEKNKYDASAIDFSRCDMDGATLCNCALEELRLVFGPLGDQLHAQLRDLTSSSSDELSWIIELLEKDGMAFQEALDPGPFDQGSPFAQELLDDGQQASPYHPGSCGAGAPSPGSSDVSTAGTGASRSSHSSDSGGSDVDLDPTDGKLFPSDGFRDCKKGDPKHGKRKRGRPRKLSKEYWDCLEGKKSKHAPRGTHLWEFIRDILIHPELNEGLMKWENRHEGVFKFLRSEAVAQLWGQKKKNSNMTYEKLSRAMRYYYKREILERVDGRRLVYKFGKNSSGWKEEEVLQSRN
The essentials:
as §1

The target in a further experiment is ETV1 (Homo sapiens, UniProt P50549 1-477). The essentials:
as §1

The target of another experiment is T5, ELK1 (Homo sapiens, UniProt P19419 1-428).
T5 sequence: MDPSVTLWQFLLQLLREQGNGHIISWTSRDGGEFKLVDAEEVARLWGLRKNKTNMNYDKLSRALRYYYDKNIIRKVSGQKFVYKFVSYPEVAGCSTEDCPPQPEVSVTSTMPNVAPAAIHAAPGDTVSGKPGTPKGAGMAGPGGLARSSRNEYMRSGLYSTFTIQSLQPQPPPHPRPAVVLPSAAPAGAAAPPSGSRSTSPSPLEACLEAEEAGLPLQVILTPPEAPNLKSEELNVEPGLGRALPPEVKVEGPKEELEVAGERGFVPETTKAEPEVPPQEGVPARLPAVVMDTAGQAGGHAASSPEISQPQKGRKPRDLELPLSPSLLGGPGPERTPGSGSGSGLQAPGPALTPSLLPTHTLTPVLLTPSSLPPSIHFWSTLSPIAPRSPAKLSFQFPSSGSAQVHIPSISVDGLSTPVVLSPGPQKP
The essentials:
as §1

The next experiment concerns the target T6, GABPA (Homo sapiens, UniProt Q06546 1-454).
T6 sequence: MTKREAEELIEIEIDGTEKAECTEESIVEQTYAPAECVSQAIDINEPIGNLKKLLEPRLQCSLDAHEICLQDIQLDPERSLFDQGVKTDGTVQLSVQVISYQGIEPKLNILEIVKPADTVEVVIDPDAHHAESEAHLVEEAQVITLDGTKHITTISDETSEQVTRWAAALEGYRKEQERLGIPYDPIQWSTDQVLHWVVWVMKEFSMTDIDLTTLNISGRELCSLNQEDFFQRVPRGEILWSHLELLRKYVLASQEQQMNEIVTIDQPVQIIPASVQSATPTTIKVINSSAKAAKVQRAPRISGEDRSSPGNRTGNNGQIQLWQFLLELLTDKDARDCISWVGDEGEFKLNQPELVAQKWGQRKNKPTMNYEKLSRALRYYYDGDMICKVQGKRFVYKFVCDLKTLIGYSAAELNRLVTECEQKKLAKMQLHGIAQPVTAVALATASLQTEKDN
The method in brief:
as §1

Another experiment deals with T7, ELK3 (Homo sapiens, UniProt P41970 1-407).
T7 sequence: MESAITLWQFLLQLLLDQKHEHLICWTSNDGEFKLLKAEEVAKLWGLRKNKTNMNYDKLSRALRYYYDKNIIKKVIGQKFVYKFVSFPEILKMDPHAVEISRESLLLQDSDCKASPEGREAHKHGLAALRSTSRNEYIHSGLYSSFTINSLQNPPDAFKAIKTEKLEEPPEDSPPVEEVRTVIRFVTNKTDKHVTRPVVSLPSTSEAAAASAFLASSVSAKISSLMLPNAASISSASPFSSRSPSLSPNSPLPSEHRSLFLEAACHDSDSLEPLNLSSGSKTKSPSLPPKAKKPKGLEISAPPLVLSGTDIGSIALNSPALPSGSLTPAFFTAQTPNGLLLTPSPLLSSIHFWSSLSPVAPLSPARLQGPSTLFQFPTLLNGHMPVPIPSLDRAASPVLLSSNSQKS
The method in brief: as §1

A further experiment concerns the target T8, ETV3L (Homo sapiens, UniProt Q6ZN32 1-361).
T8 sequence: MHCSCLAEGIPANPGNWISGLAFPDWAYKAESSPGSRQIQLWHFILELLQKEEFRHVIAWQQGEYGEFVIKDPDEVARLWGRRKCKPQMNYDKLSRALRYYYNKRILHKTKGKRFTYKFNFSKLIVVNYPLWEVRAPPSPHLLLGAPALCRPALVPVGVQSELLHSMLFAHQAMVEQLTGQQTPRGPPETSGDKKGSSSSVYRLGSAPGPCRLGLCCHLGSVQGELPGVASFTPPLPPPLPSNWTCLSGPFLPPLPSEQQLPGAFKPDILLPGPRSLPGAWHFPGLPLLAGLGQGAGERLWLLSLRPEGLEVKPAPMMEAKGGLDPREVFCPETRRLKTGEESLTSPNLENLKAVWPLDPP
The method in brief:
as §1

In a further experiment the target is T9, ETS2 (Homo sapiens, UniProt P15036 1-469).
T9 sequence: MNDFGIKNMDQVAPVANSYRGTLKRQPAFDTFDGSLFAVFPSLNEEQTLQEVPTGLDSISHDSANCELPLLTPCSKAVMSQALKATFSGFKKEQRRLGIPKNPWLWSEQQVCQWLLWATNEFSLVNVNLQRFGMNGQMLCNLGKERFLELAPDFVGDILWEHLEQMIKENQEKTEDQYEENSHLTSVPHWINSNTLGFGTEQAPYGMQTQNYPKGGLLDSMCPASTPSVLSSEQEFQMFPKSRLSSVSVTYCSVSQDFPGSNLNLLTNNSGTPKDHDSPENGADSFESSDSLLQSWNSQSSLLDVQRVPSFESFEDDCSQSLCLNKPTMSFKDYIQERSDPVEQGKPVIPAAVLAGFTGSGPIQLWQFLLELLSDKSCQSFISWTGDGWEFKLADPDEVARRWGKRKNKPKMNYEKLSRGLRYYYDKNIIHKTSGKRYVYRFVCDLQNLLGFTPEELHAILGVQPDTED
The essentials:
as §1

In another experiment the target is T10, ETV7 (Homo sapiens, UniProt Q9Y603 1-341).
T10 sequence: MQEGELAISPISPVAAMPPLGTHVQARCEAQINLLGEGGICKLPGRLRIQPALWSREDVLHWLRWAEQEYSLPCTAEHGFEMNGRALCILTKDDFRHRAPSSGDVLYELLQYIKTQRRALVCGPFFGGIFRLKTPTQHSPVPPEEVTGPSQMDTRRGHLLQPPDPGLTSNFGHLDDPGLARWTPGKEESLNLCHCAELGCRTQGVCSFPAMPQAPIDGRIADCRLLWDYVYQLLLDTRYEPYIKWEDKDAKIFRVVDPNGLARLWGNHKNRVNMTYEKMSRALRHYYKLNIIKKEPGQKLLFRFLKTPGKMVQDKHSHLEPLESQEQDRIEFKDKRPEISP
The essentials: as §1

The next experiment addresses T11, ETV3 (Homo sapiens, UniProt P41162-2 1-143).
T11 sequence: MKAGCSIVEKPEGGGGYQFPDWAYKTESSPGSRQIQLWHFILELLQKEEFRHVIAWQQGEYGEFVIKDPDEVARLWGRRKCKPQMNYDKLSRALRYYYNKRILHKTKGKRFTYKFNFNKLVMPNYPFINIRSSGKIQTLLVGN
The essentials: as §1

The target in another experiment is ETV6 (Homo sapiens, UniProt P41212 1-452). The essentials:
as §1

ETV1, sequence (P50549 whole entry): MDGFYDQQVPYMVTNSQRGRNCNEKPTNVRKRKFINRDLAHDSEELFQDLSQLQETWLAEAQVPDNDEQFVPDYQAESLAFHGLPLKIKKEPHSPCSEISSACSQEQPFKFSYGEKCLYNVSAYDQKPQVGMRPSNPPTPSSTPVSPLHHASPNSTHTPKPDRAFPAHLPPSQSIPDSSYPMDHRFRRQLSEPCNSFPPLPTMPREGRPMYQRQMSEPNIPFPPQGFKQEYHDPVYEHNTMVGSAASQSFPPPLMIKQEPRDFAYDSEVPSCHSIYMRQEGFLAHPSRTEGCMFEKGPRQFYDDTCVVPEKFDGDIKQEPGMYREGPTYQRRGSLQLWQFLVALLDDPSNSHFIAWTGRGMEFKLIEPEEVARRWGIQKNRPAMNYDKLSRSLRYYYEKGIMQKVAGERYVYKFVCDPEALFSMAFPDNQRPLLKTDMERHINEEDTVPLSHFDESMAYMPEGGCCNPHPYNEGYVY
ETV6, sequence (P41212 whole entry): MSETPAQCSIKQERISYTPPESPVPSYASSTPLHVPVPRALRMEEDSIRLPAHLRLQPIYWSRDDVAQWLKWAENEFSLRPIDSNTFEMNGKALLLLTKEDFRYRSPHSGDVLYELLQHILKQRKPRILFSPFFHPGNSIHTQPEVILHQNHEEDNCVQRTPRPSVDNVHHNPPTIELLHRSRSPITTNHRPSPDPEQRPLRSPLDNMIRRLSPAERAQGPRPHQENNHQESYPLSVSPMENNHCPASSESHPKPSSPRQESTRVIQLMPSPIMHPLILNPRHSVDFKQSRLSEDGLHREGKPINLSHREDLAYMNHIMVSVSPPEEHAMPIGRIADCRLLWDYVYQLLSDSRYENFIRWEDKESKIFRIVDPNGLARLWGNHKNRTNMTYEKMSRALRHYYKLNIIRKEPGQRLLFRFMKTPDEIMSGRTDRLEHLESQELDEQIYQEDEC
SPIB, sequence (Q01892 whole entry): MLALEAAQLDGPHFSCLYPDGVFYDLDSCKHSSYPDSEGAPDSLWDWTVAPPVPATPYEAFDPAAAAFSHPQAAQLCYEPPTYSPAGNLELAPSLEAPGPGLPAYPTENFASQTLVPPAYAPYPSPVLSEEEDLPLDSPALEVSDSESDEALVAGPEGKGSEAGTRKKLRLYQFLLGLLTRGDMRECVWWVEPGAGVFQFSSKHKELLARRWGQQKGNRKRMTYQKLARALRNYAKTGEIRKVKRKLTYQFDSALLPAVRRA

With ACGTCA, the binding signal with FLI1 was 1.01 fold enrichment (6-mer frequency, TF over GST control); with ERG, 1.01 fold enrichment (6-mer frequency, TF over GST control); with EHF it was 1.01 fold enrichment (6-mer frequency, TF over GST control); with SPIB, 1.09 fold enrichment (6-mer frequency, TF over GST control); in the experiment with ELF3 it was 1.03 fold enrichment (6-mer frequency, TF over GST control); with ETV1, 1.05 fold enrichment (6-mer frequency, TF over GST control).

Consider CCGGTG, for which the binding signal with FLI1 is 1.04 fold enrichment (6-mer frequency, TF over GST control); with ELK1, 1.09 fold enrichment (6-mer frequency, TF over GST control); with GABPA it was 1.08 fold enrichment (6-mer frequency, TF over GST control); with ERG, 1.19 fold enrichment (6-mer frequency, TF over GST control); in the experiment with ELK3 it was 1.08 fold enrichment (6-mer frequency, TF over GST control); in the experiment with ETV3L it was 1.01 fold enrichment (6-mer frequency, TF over GST control). Further, the binding signal is 1.02 fold enrichment (6-mer frequency, TF over GST control) with ETS2; 1.04 fold enrichment (6-mer frequency, TF over GST control) with ETV7; 1.08 fold enrichment (6-mer frequency, TF over GST control) with ETV3; 1.02 fold enrichment (6-mer frequency, TF over GST control) with ETV6.
